Compound activity deposited in PubChem by Broad Institute.
An excerpt weighted towards active compounds, which were near 3.1% of everything screened.
RAD52 anneal inh: RAD52 DNA annealing inhibitors, primary screen, biochemical, FRET, single point, set 2; DNA repair protein RAD52 homolog (Homo sapiens), P43351; recombinant RAD52 DNA annealing, FRET fluorescence; inhibition, % at 18.7 µM; hit rate 0.46% among 360,000; AID 651710, 2012;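 active = every replicate showing at least 50% inhibition; inconclusive = mean inhibition at least 50% but not in every replicate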
DENV2 CPE rescue: inhibitors of DENV2 cytopathic effect, primary screen, cell-based, plate reader, single concentration | hit rate 1.7% among 350,000 | AID 651640, 2012 | CPE inhibition, % at 9.99 µM | DENV2-infected cells, cytopathic effect rescue; in the data active = CPE inhibition above about 20%, passing the limit was not always enough; inconclusive = no clear call, values can overlap the other calls; tested in BHK-21 cells;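 also: 0% = median of neutral control wells and 100% = median of positive control wells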
GSIS activator: GLuc luminescence reporter in INS-1E cells, primary screen for activators of glucose-dependent secretion of insulin; activation, % at 16.6 µM; hit rate 0.61% among 370,000; INS-1E GLuc reporter insulin secretion, 2-3 h; AID 743287, 2014;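 active = lowest replicate activation of at least 40%, so every replicate reaches that level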;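 also: 0% = median of neutral control wells and 100% = median of IBMX positive control wells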
RAD54 branch: inhibitors of human RAD54 branch migration, primary screen, biochemical, fluorescence, single point; DNA repair and recombination protein RAD54-like (Homo sapiens), Q92698; RAD54 Holliday junction branch migration, FAM/BHQ fluorescence; inhibition, % at 10.4 µM; hit rate 0.14% among 360,000; AID 602329, 2012;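 active = mean normalized replicate activity at least 40 and at least half of replicates scoring 40 or more; inconclusive = only one of the two criteria met; inactive = mean below 40 and under half of replicates reaching 40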;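 also: 0% = median of neutral control wells and 100% = median of positive control wells; inhibitors cause a drop in the FAM fluorescence signal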
Target sequence (Q92698 whole entry, looked up): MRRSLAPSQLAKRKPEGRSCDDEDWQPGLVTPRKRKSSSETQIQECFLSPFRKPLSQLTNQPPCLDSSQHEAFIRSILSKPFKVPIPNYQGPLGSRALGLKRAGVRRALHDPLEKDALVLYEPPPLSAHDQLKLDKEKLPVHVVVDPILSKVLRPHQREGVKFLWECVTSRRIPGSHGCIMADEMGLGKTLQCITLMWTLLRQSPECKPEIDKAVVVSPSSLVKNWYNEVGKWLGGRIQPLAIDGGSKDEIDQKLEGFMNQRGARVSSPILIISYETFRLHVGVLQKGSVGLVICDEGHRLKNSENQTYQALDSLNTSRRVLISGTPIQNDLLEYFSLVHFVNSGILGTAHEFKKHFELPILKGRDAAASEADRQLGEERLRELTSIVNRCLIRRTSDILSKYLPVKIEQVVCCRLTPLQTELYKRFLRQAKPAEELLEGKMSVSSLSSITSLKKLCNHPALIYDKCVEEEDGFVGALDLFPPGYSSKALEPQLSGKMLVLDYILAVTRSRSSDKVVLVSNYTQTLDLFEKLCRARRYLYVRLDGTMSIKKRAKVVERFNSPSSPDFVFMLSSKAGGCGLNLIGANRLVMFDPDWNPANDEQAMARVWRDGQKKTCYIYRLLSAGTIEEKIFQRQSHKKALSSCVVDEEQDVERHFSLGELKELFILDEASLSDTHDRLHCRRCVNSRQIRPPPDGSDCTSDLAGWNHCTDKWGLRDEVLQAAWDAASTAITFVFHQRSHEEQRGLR
MLL AF4-AF9 inh: inhibitors of AF4 peptide binding to AF9, primary screen, biochemical, AlphaScreen, biotin-AF4 peptide, FLAG-AF9, single point; hit rate 0.47% among 350,000; inhibition, % at 10 µM;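 active = every replicate reaching a set inhibition limit, whatever the replicate mean, cut at about 25% in these data; inconclusive = mean inhibition reaches that limit but some replicates miss it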;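 also: 0% = plate neutral control median and 100% = total signal loss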
dFosB activator: activators of delta FosB homodimer, primary screen, biochemical, fluorescence polarization, TAMRA-CDK5 oligo, single point | Protein FosB (Mus musculus), P13346 | purified delta FosB; percent of positive-control signal above neutral wells | activation, % at 25 µM | hit rate 0.99% among 340,000 | AID 493131, 2011;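 active = mean activation above about 17%, with every replicate also reaching it, limit read from the data, passing the limit was not always enough; inconclusive = only one of the two conditions met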
Starred values were filed as active, the others as inactive; ? = inconclusive; . = not tested or not shown; ! = a repeat was not active.

SMILES	RAD52 anneal inh	DENV2 CPE rescue	GSIS activator	RAD54 branch	MLL AF4-AF9 inh	dFosB activator
COc1ccc2c3c(n(C)c2c1)[C@H](CO)N(C(=O)C1CCCC1)CC31CCN(Cc2cccc(F)c2)CC1	21	-11	-27	.	26*	.
CO[C@H]1CN(C)C(=O)c2ccc(NC(=O)C3CCC3)cc2OC[C@@H](C)N(C(=O)NC(C)C)C[C@@H]1C	-8	0	5	6	-2	.
CCN(C[C@H]1N[C@@](CC)(C(=O)OC)[C@H]2C(=O)N(C)C(=O)[C@@H]12)S(=O)(=O)c1ccc(C(F)(F)F)cc1	0	52*	.	11	-1	-5
C[C@H](CO)N1C[C@H](C)[C@H](CN(C)C(=O)CN(C)C)Oc2cc(C#Cc3ccc(F)cc3)ccc2S1(=O)=O	60*	13	6	13	20	.
CCCN1C[C@H](C)[C@H](OC)CN(C)C(=O)c2ccc(NC(=O)c3cccc(F)c3)cc2OC[C@H]1C	6	5	0	2	39*	.
CO[C@H]1CN(C)C(=O)c2ccc(NC(=O)C3CCOCC3)cc2OC[C@H](C)NC[C@@H]1C	10	9	3	.	-5	.
Cc1noc(C)c1NC(=O)Nc1ccc2c(c1)C(=O)N([C@H](C)CO)C[C@H](C)[C@@H](CN(C)C(=O)Nc1ccccc1)OCCCC[C@H](C)O2	-2	10	4	-2	-1	.
O=C(C[C@H]1CC[C@H]2[C@@H](COC[C@@H](O)CN2Cc2cccc(C(F)(F)F)c2)O1)NCCc1ccccc1	16	26*	-11	-1	-11	.
O=C(Cc1ccccc1)N1C[C@H]2[C@@H](c3ccccc31)[C@@H](CO)N2C(=O)c1cccc(F)c1	-1	37*	-1	-14	-4	.
CN(CC(=O)Nc1ccccc1Cl)C(=O)COC(=O)c1cccs1	0	57*	4	5	3	-4
COc1ccc(C(=O)N2C[C@@H]3[C@H](c4ccccc42)[C@H](CO)N3C(=O)NC(C)C)cc1	-10	27*	2	11	-2	.
c1ccc(Nc2nc(N3CCCC3)nc(N3CCOCC3)n2)cc1	-23	0	-7	0	0	-3
COc1ccc(S(=O)(=O)N2CC[C@H]3[C@H](CO)Nc4ccc(C#Cc5cccnc5)cc4[C@H]32)cc1	-13	-10	2	.	7	.
C[C@@H]1CN([C@H](C)CO)C(=O)c2cccc(NC(=O)Nc3ccccc3)c2O[C@@H]1CN(C)S(=O)(=O)c1ccc(Cl)cc1	23	-15	-12	-19	8	.
CN1CCN(CCCCC(=O)c2ccccc2)CC1	.	.	3	4	.	-4
C[C@@H]1CN([C@@H](C)CO)C(=O)c2cc(NS(=O)(=O)c3cn(C)cn3)ccc2O[C@H]1CN(C)C(=O)Nc1ccccc1	0	10	10	1	-2	.
Oc1ccc[n+](CCCCC[n+]2cccc(O)c2)c1	-12	5	17	-2	-21	1
NC(=O)C[C@H]1NC(=O)[C@H](CCC(=O)O)NC(=O)c2cc([N+](=O)[O-])cc(I)c2NCCC[C@@H](C(N)=O)NC1=O	.	.	3	-8	.	-2
Cn1c(=O)oc2cc(S(=O)(=O)N3CCCC(C(=O)NCCN4CCOCC4)C3)ccc21 (stereo unspecified)	-4	83*	2	-6	4	7
O=C(CCCN1C(=O)/C(=C/c2cccs2)SC1=S)Nc1ccccc1O	-19	3	11	2	-3	34*
CCC(=O)N1[C@@H]2Cn3c(ccc(-c4ccccc4)c3=O)[C@H]1[C@@H](C(=O)N1CCCCC1)[C@@H]2CO	4	4	13	-8	1	.
C[C@@H]1CCCCO[C@H](CN(C)S(=O)(=O)c2ccc(F)cc2)[C@@H](C)CN([C@H](C)CO)C(=O)c2cc(NC(=O)Nc3cccc4ccccc34)ccc2O1	-9	26*	3	0	-2	.
C[C@H](CO)N1C[C@H](C)[C@@H](CN(C)C(=O)Nc2ccc3c(c2)OCO3)Oc2c(NS(=O)(=O)c3ccccc3)cccc2C1=O	1	28*!	3	-6	0	-7
Cc1cc(C(=O)Nc2cccc3c2O[C@H](CN(C)C(=O)Nc2ccc(C(F)(F)F)cc2)[C@@H](C)CN([C@H](C)CO)C3=O)n(C)n1	21	38*	29	3	-13	.
Cc1cc(Cl)ccc1-c1cc2nc(NCCCN(C)C)n(C)c(=O)c2s1	42	9	.	24	4	.
SMILES	RAD52 anneal inh	DENV2 CPE rescue	GSIS activator	RAD54 branch	MLL AF4-AF9 inh	dFosB activator
Cc1ccc(S(=O)(=O)NCC[C@@H]2CC[C@H](NC(=O)C3CCOCC3)[C@@H](CO)O2)cc1	8	17	2	5	-2	.
O=C(Nc1ccccc1C(=O)NC1CCCCC1)c1ccco1	.	.	.	.	.	-13
Cc1cc2nc(-c3ccccc3)c(CC3CCCCC3)n2c(C)c1Br	-11	-12	0	.	0	.
C[C@@H]1CN([C@@H](C)CO)C(=O)Cc2cc(NC(=O)NC3CCCCC3)ccc2O[C@H]1CN(C)CC1CC1	11	41*	-6	5	6	.
C[C@H](CO)N1C[C@H](C)[C@H](CN(C)Cc2ccc(C(F)(F)F)cc2)OCCCC[C@H](C)Oc2ccc(N(C)C)cc2C1=O	9	-8	-5	-5	32*	.
CNC[C@H]1Oc2c(NS(=O)(=O)c3c(C)noc3C)cccc2C(=O)N([C@@H](C)CO)C[C@H]1C	0	12	5	-13	-16	.
CC(C)NC(=O)N1[C@@H](CO)[C@@H](c2ccccc2)C12CN(Cc1cc(F)cc(F)c1)C2	10	2	4	.	3	.
CCCN1C[C@H](C)[C@H](OC)CN(C)C(=O)c2cc(NC(=O)c3ccno3)ccc2OC[C@H]1C	-9	12	16	7	-1	.
Cc1ccc(S(=O)(=O)NCC[C@@H]2CC[C@@H](NC(=O)c3cccnc3)[C@H](CO)O2)cc1	-6	20	8	-1	-1	.
COc1ccc(Nc2ccc([N+](=O)[O-])cn2)cc1	0	-2	.	-2	-3	-3
CO[C@@H]1CC[C@H]2CCN(C)C(=O)[C@@H](C)N(C)C(=O)c3cc(C#N)ccc3OC[C@@H]1O2	-7	6	-6	1	0	.
CN(C)c1cccc2c(/C=N/O)ccc(N(C)C)c12	9	0	0	.	2	0
C[C@@H]1CN([C@H](C)CO)C(=O)c2cc(C#CC3(O)CCCC3)cnc2O[C@@H]1CN(C)Cc1cccnc1	-6	25*	14	.	-3	.
C[C@H]1CN([C@@H](C)CO)C(=O)c2cc(NS(=O)(=O)c3ccc(F)cc3)ccc2O[C@H]1CN(C)Cc1ccccc1	15	47*	-3	-7	4	.
